In PubChem BioAssay AID624264 (National Center for Advancing Translational Sciences (NCATS), 2012):
The list shows a part of the results. Records with an inconclusive call do not appear. Activity calls are given as the source filed them. Calls come from the whole dose curve; as a rule, active = well fitted curve in the direction sought with a large enough effect; inconclusive = small, poorly fitted or top-dose-only effect, or another doubt; inactive = no such curve, though single readings can be large or run the other way.

Test: qHTS for Inhibitors of Glutaminase (GLS): Hit Confirmation using Cytotoxicity
Settings: HEK-293 viability, CellTiter-Glo luminescence, 24 h; series mostly up to 46.1 µM
Source text: Glutaminase (GLS) catalyzes the hydrolysis of glutamine into glutamate and ammonia. It plays a critical role in glutaminolysis, which is an important energy source for proliferating cells. It was shown that c-Myc, an oncogenic transcription factor known to regulate microRNAs and to stimulate cell proliferation, increases glutamine metabolism by stimulating the expression of GLS via direct suppression of miR23a and miR23b. […] GLS is also thought to play a pathogenic role on HAD using a human HIV-1 infected macrophage system. […] GLS inhibition limits glutamate release and provides neuroprotection against HIV-1 infected macrophages. […] The overall goal of this project is to identify small molecule inhibitors of GLS through quantitative high throughput screening (qHTS) of the MLSMR. A validated potent and selective inhibitor can be used as a tool molecule to further study the pharmacology of its target as well as explore its potential therapeutic application in cancer and inflammatory neurological disorders, such as HIV1-associated dementia (HAD) and multiple sclerosis. This is a hit confirmation assay using a cytotoxic read-out to exclude cytotoxic compounds. Toxic compounds will be labeled as active and excluded in future experiment. NIH Chemical Genomics Center [NCGC] NIH Molecular Libraries Probe Centers Network [MLPCN] MLPCN Grant: DA032470 Assay Submitter (PI): Barbara S. Slusher, Johns Hopkins University
HEK-293 cells are grown in a flask up to 80% confluence. Cells will be trypsinized, washed, and resuspended in MEM Eagle + 10% FBS + 1% pen-strep media at the concentration of 120 cells/microl. Five microl/well of cell solution will be dispensed into a 1536-well assay plates (Greiner, solid white medium-binding plates) with Auror Discovery BioRAPTR Flying Reagent Dispenser (FRD; Beckton-Dickenson). Cells will be pre-incubated at 37 °C, 5% CO2 for 4hrs. Compound and control solutions (23nl) will then be transferred to the assay plate using the Kalypsys 1536 pin-tool. […] Luminescence signal will be read with PerkinElmer ViewLux plate reader after 30 min room temperature incubation.

Which outcome does the source give for `COc1cc(OC)c(S(=O)(=O)Nc2ccccc2C(=O)O)cc1S(=O)(=O)Nc1ccccc1C(=O)O` here?
Its outcome is “inactive”.

For `O=C(O)c1cccc(S(=O)(=O)Nc2ccc(O)cc2Sc2nc3ccccc3s2)c1`, which outcome is on record?
The outcome was “inactive”.

For `CCN1C(=O)c2cccc3c(S(=O)(=O)Nc4ccccc4O)ccc1c23`, which outcome is on record?
The outcome was “inactive”.
